# Laboratory results from PubChem BioAssay (EPA / NIEHS).
# Calls of active or inactive are those of the source. Rule for the calls: active = hit-call score of the fitted dose curve at least 0.9, where 1 is the maximum; inactive = score below 0.9.
# Assay: ATG_MRE_CIS: Attagene CIS-FACTORIAL HepG2 Assay for human Metal Responsive Element (MRE) (AID 2282954)
# Settings: HepG2 MRE cis-reporter transcription, Attagene multiplex; actives raise or lower the signal
# Method: ATG_CIS is a cell-based, multiplexed-readout assay that uses HepG2, a human liver cell line, with measurements taken at 24 hours after chemical dosing in a 24-well plate.ATG_MRE_CIS is one of 52 assay component(s) measured or calculated from the ATG_CIS assay. It is designed to make measurements of mRNA induction, a form of inducible reporter, as detected with fluorescence intensity signals by Reverse transcription polymerase chain reaction (RT-PCR) and Capillary electrophoresis technology.Data from the assay component ATG_MRE_CIS was analyzed into 1 assay endpoint. This assay endpoint, ATG_MRE_CIS, was analyzed with bidirectional fitting relative to DMSO as the negative control and baseline of activity. Using a type of inducible reporter, measures of mRNA for gain or loss-of-signal activity can be used to understand the reporter gene at the transcription factor-level as they relate to the gene MTF1. Furthermore, this assay endpoint can be referred to as a primary readout, because this assay has produced multiple assay endpoints where this one serves a reporter gene function. To generalize the intended target to other relatable targets, this assay endpoint is annotated to the dna binding intended target family, where the subfamily is zinc finger.
# Human liver HepG2 cells are transiently transfected with multiple reporter transcription units (MRTUs) in 6-well plates using FuGene 6 reagent (Roche; 3 ml FuGene/1 mg DNA). The MRTU constructs are regulated by a cis-regulating element (promoter). […] A major difference between the CIS and TRANS system is that in CIS activities of endogenous TFs are measured, whereas the TRANS assay evaluates changes in activities of exogenous, chimeric NR-Gal4 proteins. […] At the end of 24 hour incubation, total RNA was isolated using TriZol reagent (Invitrogen). The isolated RNA is then reverse-transcribed using oligo(dT) primer and Mo-MLV reverse transcriptase (Invitrogen) with DNAse I (Ambion) treatment for 30 min. The one-tenth of the produced cDNA was amplified by PCR using Taq DNA polymerase (Invitrogen) and two reporter sequence-specific primers. The PCR products were fluorescently labeled by primer extension with 6-arboxyfluorescein (6-FAM) 5'-labeled reporter sequence-specific primer (2 min at 95 C, 20 s at 68 C and 10 min at 72 C) and these products were digested with 5U of HpaI (New England Biolabs) for 2h at 37 C. The fragments were purified using Qiaquick PCR columns (Qiagen), analyzed on an ABI 3130xL genetic analyzer (Applied Biosystems) with peak positions identified by using a set of X-rhodamine (ROX)-labeled MapMarker1000 molecular weight standards (BioVentures). The raw capillary electrophoresis data was processed using Attagraph software (Attagene).
Compound,outcome,AC50
c1cc(-c2ccncc2)ccn1,inactive,
C[C@]12C=CC(=O)C=C1CC[C@@H]1[C@@H]2C(=O)C[C@@]2(C)[C@H]1CC[C@]2(O)C(=O)CO,inactive,
CC1(C)CC(N=C=O)CC(C)(CN=C=O)C1 (stereo not given),inactive,
Cc1nc(C)nc(N2C[C@@H](C)N(c3ccnc([C@@H](C)O)n3)[C@@H](C)C2)n1,inactive,
CCCCCCCCCCCCCCCC,inactive,
CC1=C(/C=C/C(C)=C/C=C/C(C)=C/CO)C(C)(C)CCC1,,106 µM (active)
CC=Cc1ccc(O)c(OC)c1,inactive,
CCCCCC(=O)O,inactive,
CC(=O)OCCOCCOCCOC(C)=O,inactive,
CCCCN(CCCC)CCCC,inactive,
Cc1ccc(C(C)C)c(O)c1,inactive,
CC(=O)Oc1ccccc1C(=O)O,inactive,
CNC(=O)[C@H]1O[C@@H](n2cnc3c(NCc4cc(Cl)ccc4OCc4cc(C)no4)ncnc32)[C@H](O)[C@@H]1N,inactive,
Cc1ccccc1Cl,inactive,
CCCCc1ccc2c(n1)[C@@H](c1ccc(OC)cc1C[C@H](C)C(=O)O)[C@H](C(=O)O)[C@H]2c1ccc2c(c1)OCO2,inactive,
CC(C)c1ccc(C(=O)N=C(N)N)cc1S(C)(=O)=O,inactive,
O=C(O)CCCCC(=O)O,inactive,
Cc1ccc(N(C)C)cc1,inactive,
CC(=O)C(C)=CC1C(C)=CCCC1(C)C (stereo not given),inactive,
COCCOCCOC,inactive,

Compound,outcome,AC50
COc1cc(C=O)ccc1O,inactive,
CC(CO)OC(C)CO (stereo not given) (tested in a mixture with another compound),inactive,
Oc1ccc2c(c1)OC[C@@H](N1CCC(O)(c3ccc(F)cc3)CC1)[C@H]2O,,57.2 µM (active)
CC(C)(C)c1cc(O)c(C(C)(C)C)cc1O,,39.2 µM (active)
Cc1ccc2ncccc2c1,inactive,
COc1ccc(C)cc1N,inactive,
CN[C@H]1CC[C@@H](c2ccc(Cl)c(Cl)c2)c2ccc(S(N)(=O)=O)cc21,inactive,
OC[C@@H](O)[C@@H](O)[C@H](O)[C@H](O)CO,inactive,
C1CCC(SSC2CCCCC2)CC1,inactive,
NC(=O)Cn1c(=O)cc(CCN2CCN(c3nccc4sccc34)CC2)c2ccc(F)cc21,inactive,
Oc1ccc2ccccc2c1N=Nc1ccccc1,,2.47 µM (active)
CCNc1cccc(C)c1,inactive,
COc1cc(S(=O)(=O)O)c(C)cc1N=Nc1c(O)ccc2cc(S(=O)(=O)O)ccc12,inactive,
CC(=O)OC/C=C(\C)CCC=C(C)C,inactive,
Cc1c(C(=O)O)c(O)cc2c1C(=O)c1c(O)c([C@@H]3O[C@H](CO)[C@@H](O)[C@H](O)[C@H]3O)c(O)c(O)c1C2=O,inactive,
CCCCCCCCCCCCCCCCCC(=O)O,inactive,
O=c1[nH]cc(F)c(=O)[nH]1,inactive,
Clc1cc(Cl)c(Cl)cc1Cl,inactive,
Nc1nc(N)c2nc(CNc3ccc(C(=O)N[C@@H](CCC(=O)O)C(=O)O)cc3)cnc2n1,inactive,
O=c1c(O)c(-c2ccc(O)c(O)c2)oc2cc(O)cc(O)c12,inactive,
